The record followed here is PubChem BioAssay (Tox21).

Values joined by “and” are separate entries in the source; they are usually repeats but may differ in a detail not shown here. Equal entries are not always repeated. Records with an inconclusive call do not appear. The source holds several records for some structures; these can differ, active in one and inactive in another. Active and inactive are the calls of the source. Unless noted, calls follow the shape of the dose curve; as a rule, active = well fitted curve in the direction sought with a large enough effect in the repeat runs; inconclusive = weak or mixed curves; inactive = no such curve, though single readings can be large; an effect the other way counts as inactive or inconclusive. Starred links: 1 amine or outer side, 2 acyl side, 3 side chain; linkers in the order of their positions; H or OH if unused. Positions of bridges follow the written chain, without caps; N, C: chain ends. Non-standard residues stand in square brackets, D forms with d. Residues, ends and D or L forms follow the SMILES beside them. Chains are numbered I, II in the order given. Actinocin(9to1) = Cc1c2oc3c(C)ccc(C(=O)[*:1])c3nc-2c(C(=O)[*:2])c(N)c1=O; NMeV = CN[C@H](C(=O)O)C(C)C; Sar = CNCC(=O)O

The nature of experiment [1]: qHTS assay for small molecule agonists of the p53 signaling pathway (AID 651631; calls by dose curve; also: nearly all actives have a fitted effect of over 15% in size; also: potency is read from the fitted curve at half-maximal effect). The method in brief: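 We treat p53RE-bla HCT-116 cells with compounds for 16 h at 37 °C, add LiveBLAzer B/G FRET substrate for 2 h at room temperature, and measure fluorescence intensity.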
Experiment [2] is described as follows: qHTS assay for small molecules that induce genotoxicity in human embryonic kidney cells expressing luciferase-tagged ATAD5 (AID 651632). Also: nearly all actives have a fitted effect of over 15% in size. Also: potency is read from the fitted curve at half-maximal effect. The method in brief: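 DMSO vehicle served as the control. HEK293T reporter cells, 16 hr at 37C, then 30 min Amplite at room temperature; ATAD5 induction is measured as luciferase activity.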
(In general: In qHTS, concentration-response curves come from the screen itself.)

The nature of experiment [3]: qHTS assay for small molecules that induce genotoxicity in human embryonic kidney cells expressing luciferase-tagged ATAD5 - cell viability (AID 651634; calls by dose curve; also: nearly all actives have a fitted effect of over 25% in size; also: potency is read from the fitted curve at half-maximal effect). The method in brief: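 Here HEK293T cells with the ATAD5 luciferase reporter are incubated with test compounds for 15.5 hr, and cytotoxicity is then gauged by measuring protease activity in live cells using fluorescence.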

The nature of experiment [4]: qHTS assay for small molecule disruptors of the mitochondrial membrane potential - cell viability (AID 720634; calls by dose curve; also: nearly all actives have a fitted effect of over 20% in size; also: potency is read from the fitted curve at half-maximal effect). The method in brief:
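Viability of HepG2 cells is scored from ATP content by luminescence; cells are exposed to compound for 1 hr at 37 C and 5% CO2, then dosed with m-MPI dye before the CellTiter-Glo reagent.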

The nature of experiment [5]: qHTS assay to test for compound auto fluorescence at 590 nm (red) in HepG2 cells (AID 720674). The method in brief: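 Fluorescence at 590 nm emission following 540 nm excitation was recorded from HepG2 wells one hour after compound transfer, with DMSO-only wells as vehicle and Rose Bengal sodium equivalency as the scale.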
Experiment [6] in a line: qHTS assay to test for compound auto fluorescence at 535 nm (green) in HepG2 cells (AID 720675).
Experiment [7] in a line: qHTS assay to test for compound auto fluorescence at 460 nm (blue) in HEK293 cells (AID 720678). The method in brief:
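HEK293 cells (2,000/well, medium with 10% dialyzed FBS) attached 4-5 hr, then exposed to compound overnight at 37C, 5% CO2. Blue fluorescence read at 405/460 nm, with triamterene as reference fluorophore.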

The nature of experiment [8]: qHTS assay to test for compound auto fluorescence at 535 nm (green) in HEK293 cells (AID 720680).
A short description of experiment [9]: qHTS assay to test for compound auto fluorescence at 460 nm (blue) in HEK293 cell free culture (AID 720681). The method in brief:
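Compounds were added to cell-free DMEM with 10% FBS and fluorescence read directly. The blue channel used 405 nm excitation and 460 nm emission, with triamterene as the reference fluorophore.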

A short description of experiment [10]: qHTS assay to test for compound auto fluorescence at 535 nm (green) in HEK293 cell free culture (AID 720682). The method in brief: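 Green-channel intensity (Ex/Em 485/535 nm) was recorded from compound-treated wells containing only DMEM with 10% FBS. Fluorescein provided the equivalency standard.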
Experiment [11] in a line: qHTS assay to test for compound auto fluorescence at 590 nm (red) in HEK293 cell free culture (AID 720683). The method in brief:
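Cell-free wells of DMEM with 10% FBS received compound, and intrinsic fluorescence was read at excitation/emission 540/590 nm. Values expressed as equivalence to Rose Bengal sodium.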

Experiment [12] is described as follows: qHTS assay to test for compound auto fluorescence at 590 nm (red) in HepG2 cell free culture (AID 720684). The method in brief:
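Auto fluorescence equivalency versus Rose Bengal sodium, red channel Ex/Em 540/590 nm; compounds in cell-free MEM/10% FBS; DMSO vehicle control.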

A short description of experiment [13]: qHTS assay to test for compound auto fluorescence at 535 nm (green) in HepG2 cell free culture (AID 720686).
The nature of experiment [14]: qHTS assay to test for compound auto fluorescence at 460 nm (blue) in HepG2 cells (AID 720687). The method in brief: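 HepG2 cells in MEM with 10% FBS, attached overnight at 37 C, were exposed to compound or DMSO for 1 hr at 37 C, 5% CO2. Blue fluorescence was read at 405/460 nm, with triamterene as reference fluorophore.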
A short description of experiment [15]: qHTS assay for small molecule agonists of the p53 signaling pathway - cell viability (AID 651633; calls by dose curve; also: nearly all actives have a fitted effect of over 30% in size; also: potency is read from the fitted curve at half-maximal effect). The method in brief: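 p53RE-bla cells were treated with compound for 16 hours at 37 C. Cytotoxicity was then measured as CellTiter-Glo luminescence after 30 min at room temperature.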
Experiment [16] in a line: qHTS assay to test for compound auto fluorescence at 590 nm (red) in HEK293 cells (AID 720679). The method in brief:
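HEK293 cells (2,000/well, 10% dialyzed FBS) attached 4-5 hr, then dosed with compound or DMSO and incubated overnight at 37C, 5% CO2. Red fluorescence read at 540/590 nm, Rose Bengal sodium as reference fluorophore.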

Experiment [17] can be described thus: qHTS assay to test for compound auto fluorescence at 460 nm (blue) in HepG2 cell free culture (AID 720685). The method in brief:
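Cell-free plates of MEM plus 10% FBS received 23 nL compound or DMSO vehicle; blue-channel (405/460 nm) intensity scored against triamterene as reference fluorophore.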

The target in experiment [18] is Glucocorticoid receptor (Homo sapiens) (UniProt P04150). In words: qHTS assay to identify small molecule antagonists of the glucocorticoid receptor (GR) signaling pathway (AID 720692; active = well fitted inhibition curve with a large enough effect in the signal ratio in the repeat runs, not every such curve was filed as active; the % refers to the signal ratio; also: potency is read from the fitted curve at half-maximal effect). The method in brief: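 In a 1536-well cell format, compounds were added 4 h after seeding GR-bla HeLa cells, together with dexamethasone at 5 nM final; reporter activity was measured by FRET-substrate fluorescence following 18 h at 37 C.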
Sequence of Glucocorticoid receptor (Homo sapiens) (P04150 whole entry, looked up): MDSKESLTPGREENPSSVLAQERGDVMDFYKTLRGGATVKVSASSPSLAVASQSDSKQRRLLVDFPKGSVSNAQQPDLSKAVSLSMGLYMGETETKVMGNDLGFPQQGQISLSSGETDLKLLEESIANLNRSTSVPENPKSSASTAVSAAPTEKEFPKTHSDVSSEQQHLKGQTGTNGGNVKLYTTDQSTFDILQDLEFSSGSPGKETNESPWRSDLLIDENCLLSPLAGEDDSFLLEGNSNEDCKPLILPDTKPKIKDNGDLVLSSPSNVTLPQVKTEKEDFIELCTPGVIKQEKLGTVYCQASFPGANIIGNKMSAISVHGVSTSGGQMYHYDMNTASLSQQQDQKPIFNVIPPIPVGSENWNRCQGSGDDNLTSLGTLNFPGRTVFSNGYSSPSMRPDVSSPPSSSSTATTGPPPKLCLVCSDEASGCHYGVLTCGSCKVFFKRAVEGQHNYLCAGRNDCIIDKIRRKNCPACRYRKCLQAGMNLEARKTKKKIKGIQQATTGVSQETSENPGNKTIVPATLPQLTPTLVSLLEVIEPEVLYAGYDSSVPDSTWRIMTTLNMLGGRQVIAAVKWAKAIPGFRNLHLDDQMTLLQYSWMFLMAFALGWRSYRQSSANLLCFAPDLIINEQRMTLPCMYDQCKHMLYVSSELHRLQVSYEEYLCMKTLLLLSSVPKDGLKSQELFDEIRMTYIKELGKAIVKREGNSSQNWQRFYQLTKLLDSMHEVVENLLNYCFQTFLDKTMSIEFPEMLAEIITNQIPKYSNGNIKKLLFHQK

Experiment [19] can be described thus: qHTS assay for small molecule disruptors of the mitochondrial membrane potential (AID 720635). Also: potency is read from the fitted curve at half-maximal effect. The method in brief: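 HepG2 cells exposed to compound 1 hr at 37C, then Mito-MPS dye 30 min. Ratio read of aggregate (540/590 nm) versus monomer (490/535 nm) fluorescence.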
Experiment [20] concerns the target Glucocorticoid receptor (Homo sapiens) (UniProt P04150). Kind of experiment: qHTS assay to identify small molecule agonists of the glucocorticoid receptor (GR) signaling pathway (AID 720691; active = well fitted activation curve with a large enough effect in the signal ratio in the repeat runs, not every such curve was filed as active; the % refers to the signal ratio). The method in brief:
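Compounds in DMSO, alongside positive controls, were added to GR-bla HeLa reporter cells and incubated 18 h at 37 C; GRE-driven beta-lactamase was detected by fluorescence after 2 h with FRET substrate at room temperature.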
% is scaled to controls: 0 for no effect and ±100 for the full control effect.

Take `Oc1c(Cl)cc(Cl)cc1Sc1cc(Cl)cc(Cl)c1O`: the Potency in [1] is 11.9 µM (active) and 34.9 µM (active) and 21.7 µM (active); in experiment [3], 11.9 µM (active) and 30.7 µM (active) and 48.6 µM (active); in experiment [4] it was 13.7 µM (active) and inactive. Moreover, the Potency entry in experiment [2], in [6], in experiment [7], in [8], in experiment [9] and in experiment [10] was “inactive” in each case. The Potency entry in experiment [13] and in experiment [14] was “inactive” throughout. Further, the compound was classed as inactive in experiment [5], in experiment [11] and in [12].

As for `Cc1c2oc3c(C)ccc(C(=O)N[C@@H]4C(=O)N[C@H](C(C)C)C(=O)N5CCC[C@H]5C(=O)N(C)CC(=O)N(C)[C@@H](C(C)C)C(=O)O[C@@H]4C)c3nc-2c(C(=O)N[C@@H]2C(=O)N[C@H](C(C)C)C(=O)N3CCC[C@H]3C(=O)N(C)CC(=O)N(C)[C@@H](C(C)C)C(=O)O[C@@H]2C)c(N)c1=O` (I: T[dV]P[Sar][NMeV] / II: T[dV]P[Sar][NMeV]; ester I:1-I:C, II:1-II:C; linker I:N-II:N via Actinocin(9to1)), the Potency is 5.3 nM (active) and 2.7 nM (active) in [1]; 16.8 nM (active) and 23.7 µM (active) in experiment [3]; 134 nM (active) in experiment [18]. Also, the Potency result in [2], in [15], in experiment [4], in experiment [6], in [7] and in experiment [8] was “inactive” each time. Moreover, the Potency result in experiment [9], in [10], in [17], in experiment [13] and in experiment [14] was “inactive” each time. The call in [5], in [16] and in experiment [11] was inactive.

For `CC(C)CCOC(=O)c1ccc(N(C)C)cc1`, the Potency entry in [1], in experiment [15], in experiment [3], in experiment [6], in experiment [7] and in experiment [8] was “inactive” in each case. Moreover, the Potency result in experiment [9], in experiment [10] and in experiment [13] was “inactive” each time. In addition, the Potency in [2] was 13.3 µM (active). For the same compound, the call in experiment [5], in experiment [16], in experiment [11] and in experiment [12] was inactive.

Take `COc1nc(C)nc(Cl)c1NC1=NCCN1`: the Potency result in [2], in experiment [15], in [3], in [4], in experiment [19] and in experiment [20] was “inactive” throughout. Further, the Potency entry in experiment [18] is “inactive”. Besides, the fluorescence, relative to Rose Bengal in [5] is 0.0093% [at 18.6 µM] (inactive). Further, the fluorescence, % of fluorescein control in experiment [6] was -0.17% [at 18.6 µM] (inactive); in experiment [13] it was 0.0146% [at 18.6 µM] (inactive). Besides, the fluorescence, % of triamterene in experiment [7] was 0.0425% [at 18.6 µM] (inactive). Also, the fluorescence, % of fluorescent control in experiment [16] was -0.0076% [at 18.6 µM] (inactive); in experiment [9], 0.165% [at 18.6 µM] (inactive); in experiment [11], 0.101% [at 18.6 µM] (inactive); in experiment [17], 0.0137% [at 18.6 µM] (inactive); in experiment [14], 0.0089% [at 18.6 µM] (inactive). Further, the fluorescence, % of fluorescein in [8] is -0.014% [at 18.6 µM] (inactive). Moreover, in [10], the activity change was 0.0521% [at 18.6 µM, stronger effect = higher value] (inactive). Also, the fluorescence, % of Rose Bengal in experiment [12] is 0.527% [at 18.6 µM] (inactive).

Regarding `CC(=O)CC(=O)Nc1ccc2[nH]c(=O)[nH]c2c1`, the Potency entry in experiment [2], in experiment [15], in experiment [3], in [4], in experiment [19] and in [6] was “inactive” in each case. Also, the Potency result in experiment [7], in [8], in experiment [9], in [10], in experiment [17] and in experiment [13] was “inactive” throughout. Further, the Potency result in experiment [14] was “inactive”. The compound was classed as inactive in experiment [5], in experiment [16], in experiment [11] and in [12].

`CC(=O)Nc1ccc(C(=O)CCl)cc1`: the Potency result in experiment [1] was “inactive and 24.3 µM (active)”; in experiment [15], “inactive and 30.6 µM (active)”; in experiment [4], “inactive and 27.3 µM (active)”; in experiment [19] it was “inactive and 27.3 µM (active)”. For the same compound, the outcome in experiment [5], in experiment [16] and in experiment [11] was inactive. Also, the Potency entry in [6], in experiment [7], in experiment [8], in experiment [9], in experiment [10] and in experiment [17] was “inactive” each time. Also, the Potency entry in [13], in experiment [14], in [20] and in [18] was “inactive” throughout.

In the case of `Clc1ccc2c(c1)C(N1CCNCC1)=Nc1ccccc1O2`, the Potency entry in experiment [2], in [15], in experiment [3], in [4], in experiment [6] and in experiment [7] was “inactive” throughout. In addition, the Potency result in [8], in experiment [9], in experiment [10], in experiment [17], in experiment [13] and in experiment [20] was “inactive” each time. For the same compound, the compound was called inactive in experiment [5], in experiment [16], in experiment [11] and in experiment [12]. Moreover, the Potency in experiment [18] is 19 µM (active) and inactive.
